Results as given in the supplement of paper PMC13380429.

Test system: Vero E6 infected with SARS-CoV-2
Experiment: inhibition of SARS-CoV-2 cytopathic effect; higher = more antiviral protection, active = above 15
Conditions: 48 h

Measured: inhibition of SARS-CoV-2 cytopathic effect

c1ccc(NCc2ccc(CNc3ccccn3)cc2)nc1
inactive: 1 nM 0.1% | 8.33 nM 0.65% | 100 nM -3.43% | 833.33 nM -0.24% | 10000 nM -0.68%

CCN(CC)CCCCNc1ncc2cc(-c3c(Cl)cccc3Cl)c(NC(=O)NC(C)(C)C)nc2n1
inactive: 1 nM -1.36% | 8.33 nM -1.31% | 100 nM 2.1% | 833.33 nM -1.78% | 10000 nM 13.4%

C[C@@](Cc1ccc(O)c(O)c1)(NN)C(=O)O [carbidopa]
inactive: 1 nM -5% | 8.33 nM -1.47% | 100 nM -3.59% | 833.33 nM -2.28% | 10000 nM -0.52%

COc1ccc(CN(CCN(C)C)c2ncccn2)cc1 [thonzylamine]
inactive: 1 nM 0.64% | 8.33 nM 0.52% | 100 nM 0.24% | 833.33 nM 3.55% | 10000 nM -0.17%

COc1ccc(-c2cc(C(F)F)nn2-c2ccc(S(N)(=O)=O)cc2)cc1F [deracoxib]
inactive: 1 nM 2.3% | 8.33 nM -0.35% | 100 nM 3.5% | 833.33 nM 2.29% | 10000 nM 2.18%

COc1ccc(CCN)cc1OC [homoveratrylamine]
inactive: 1 nM 0.49% | 8.33 nM 7.09% | 100 nM 12.7% | 833.33 nM 5.43% | 10000 nM 11.1%

Clc1ccccc1C(c1ccccc1)(c1ccccc1)n1cccn1
inactive: 1 nM 2.55% | 8.33 nM 1.8% | 100 nM -0.74% | 833.33 nM 1.1% | 10000 nM 0.33%

Oc1ccc2c3c1O[C@H]1c4[nH]c5c(c4C[C@@]4(O)[C@@H](C2)N(CC2CC2)CC[C@]314)C[C@@]1(O)[C@H]2Cc3ccc(O)c4c3[C@@]1(CCN2CC1CC1)[C@H]5O4 [nor-binaltorphimine]
inactive: 1 nM 1.48% | 8.33 nM 0.42% | 100 nM 2.76% | 833.33 nM 1.16% | 10000 nM -1.05%

CCC(CC)(CC(=O)Nc1cccc(/C=C/c2nc(C3CCC3)cs2)c1)C(=O)O [cinalukast]
inactive: 1 nM -1.61% | 8.33 nM 0.18% | 100 nM 0.24% | 833.33 nM 0.4% | 10000 nM 1.8%

O=c1[nH]c(=O)n([C@H]2C[C@H](O)[C@@H](CO)O2)cc1C(F)(F)F [trifluridine]
inactive: 1 nM -2.13% | 8.33 nM 0.14% | 100 nM 0.73% | 833.33 nM 1.01% | 10000 nM -1.77%

C=CC(=O)N1CCC[C@@H](n2nc(-c3ccc(Oc4ccccc4)cc3)c3c(N)ncnc32)C1 [ibrutinib]
inactive: 1 nM -2.27% | 8.33 nM -1.2% | 100 nM 0.01% | 833.33 nM -0.37% | 10000 nM 1.62%

O=C1NC(=O)c2c1c1c3ccccc3[nH]c1c1[nH]c3ccccc3c21 [arcyriaflavin-a]
inactive: 1 nM -5.59% | 8.33 nM -1.16% | 100 nM -3.16% | 833.33 nM -3.59% | 10000 nM -10.1%

NC(=O)c1cccc2cn(-c3ccc([C@@H]4CCCNC4)cc3)nc12 [niraparib]
inactive: 1 nM -0.28% | 8.33 nM 0.08% | 100 nM -1.61% | 833.33 nM 3.39% | 10000 nM 5.55%

CC(=O)N[C@@H](CC(C)C)C(=O)O [acetyl-l-leucine]
inactive: 1 nM 1.37% | 8.33 nM -0.18% | 100 nM -0.14% | 833.33 nM -1.79% | 10000 nM -0.49%

C/C=C/C=C/C(=O)O [sorbic-acid]
inactive: 1 nM 1.14% | 8.33 nM 2.26% | 100 nM -1.43% | 833.33 nM 2.41% | 10000 nM 2.55%

CCCCN1CCC(CNC(=O)c2c3n(c4ccccc24)CCCO3)CC1 [piboserod]
inactive: 1 nM -0.67% | 8.33 nM 1.75% | 100 nM 0.6% | 833.33 nM -0.97% | 10000 nM 1.25%

CCOC(=O)N1CSC[C@H]1C(=O)O [telmesteine]
inactive: 1 nM 1.96% | 8.33 nM 2.23% | 100 nM 2.74% | 833.33 nM 4.95% | 10000 nM -0.12%

O=C(O)Cc1ccc2c(c1)C(=O)c1ccccc1CO2 [isoxepac]
inactive: 1 nM -4.41% | 8.33 nM -3.03% | 100 nM -6.78% | 833.33 nM -4.01% | 10000 nM 0.02%

Cc1nccn1CCC(C(N)=O)(c1ccccc1)c1ccccc1 [imidafenacin]
inactive: 1 nM -0.4% | 8.33 nM -0.55% | 100 nM 1.32% | 833.33 nM 4.43% | 10000 nM 0.89%

CC(C)COC(=O)c1ccc(N)cc1 [isobutamben]
inactive: 1 nM -0.32% | 8.33 nM -0.5% | 100 nM -1.06% | 833.33 nM -2.97% | 10000 nM 1.5%

CC(C)c1ccc(C(=O)c2cccs2)c(SCCCCCCCCN(C)C)n1
active: 10000 nM 68.5%
inactive: 1 nM -1.33% | 8.33 nM 0.45% | 100 nM 2.39% | 833.33 nM 1.71%

Nc1nc(OCc2cc(Br)cs2)c2[nH]cnc2n1 [lomeguatrib]
inactive: 1 nM -1% | 8.33 nM 0% | 100 nM 0.04% | 833.33 nM -0.89% | 10000 nM 0.11%

CCCCC1CCC(c2nc(-c3ccncc3)no2)CC1 (stereo not given)
inactive: 1 nM 1.12% | 8.33 nM 0.82% | 100 nM -0.05% | 833.33 nM 0.32% | 10000 nM 2.33%

C=CCN1CC[C@]23CCCC[C@H]2[C@H]1Cc1ccc(O)cc13 [levallorphan]
inactive: 1 nM -1.28% | 8.33 nM 0.72% | 100 nM -1.34% | 833.33 nM -1.26% | 10000 nM -3.54%

COc1nccnc1NS(=O)(=O)c1ccc(N)cc1 [sulfametopyrazine]
inactive: 1 nM -1.43% | 8.33 nM 0.06% | 100 nM -1.36% | 833.33 nM -2.74% | 10000 nM -0.68%

CCN1C[C@]2(OC(=O)c3ccccc3NC(C)=O)CC[C@H](OC)[C@@]34[C@@H]2C[C@@H]([C@@H]13)[C@@]1(O)C[C@H](OC)[C@H]2C[C@@H]4[C@]1(O)[C@H]2OC [lappaconite]
inactive: 1 nM 6.58% | 8.33 nM 2.61% | 100 nM 1.75% | 833.33 nM 0.15% | 10000 nM 0.28%

COC(=O)C1=C(C)NC(C)=C(C(=O)OC)C1c1ccccc1[N+](=O)[O-] [nifedipine]
inactive: 1 nM -0.99% | 8.33 nM 0.14% | 100 nM -0.27% | 833.33 nM 3.23% | 10000 nM 4.43%

COc1ccc2c(OCc3nnc4ccc(-c5ccccc5)nn34)ccnc2c1
inactive: 1 nM 1.19% | 8.33 nM -0.48% | 100 nM 0.42% | 833.33 nM -0.17% | 10000 nM 1.81%

CC(C)C(=O)c1c(C(C)C)nn2ccccc12 [ibudilast]
inactive: 1 nM 2.15% | 8.33 nM 6.68% | 100 nM 5.43% | 833.33 nM 7.59% | 10000 nM 2.39%

CCOc1ccc(S(=O)(=O)O)c2cccnc12 [actinoquinol]
inactive: 1 nM 0.25% | 8.33 nM 0.94% | 100 nM 0.78% | 833.33 nM 1.14% | 10000 nM -3.36%

O=C(O)CCC(=O)Nc1ccc(S(=O)(=O)Nc2nccs2)cc1 [succinylsulfathiazole]
inactive: 1 nM -0.25% | 8.33 nM 0.46% | 100 nM 0.51% | 833.33 nM 0.85% | 10000 nM -0.56%

C=CC(=O)Nc1cc(Nc2nccc(-c3c[nH]c4ccccc34)n2)c(OC)cc1N(C)CCN(C)C
inactive: 1 nM -3.07% | 8.33 nM -6.83% | 100 nM -10.5% | 833.33 nM -13.9% | 10000 nM -12.3%

Fc1ccc2c(CCNCc3cccc(OCC(F)(F)C(F)F)c3)c[nH]c2c1 [idalopirdine]
inactive: 1 nM 2.26% | 8.33 nM 0.96% | 100 nM 0.82% | 833.33 nM -0.82% | 10000 nM -3.37%

CC1(C)CN(C(=O)c2ccc(-c3cccc4nc(NC(=O)C5CC5)nn34)cc2)C1 [solcitinib]
inactive: 1 nM 0.35% | 8.33 nM 1.82% | 100 nM 2.28% | 833.33 nM 4.05% | 10000 nM 4.4%

O=C(NCCCNc1nc(Nc2cccc(NC(=O)N3CCCC3)c2)ncc1I)c1cccs1
inactive: 1 nM -2.02% | 8.33 nM -0.75% | 100 nM 0.52% | 833.33 nM -5.21% | 10000 nM -23.3%

CCOc1ccccc1C(N)=O [ethenzamide]
inactive: 1 nM 5.35% | 8.33 nM 3.1% | 100 nM 2.44% | 833.33 nM 2.62% | 10000 nM 4.34%

Cc1ccccc1N(C)C(=O)c1ccc([S+]([O-])c2nccs2)c([N+](=O)[O-])c1 (stereo not given)
active: 833.33 nM 16.5%
inactive: 1 nM -0.08% | 8.33 nM -0.71% | 100 nM 1.56% | 10000 nM 12.2%

COc1cc(N)c(Cl)cc1C(=O)OCCCN1CCCCC1
inactive: 1 nM 3.12% | 8.33 nM -0.29% | 100 nM 3.25% | 833.33 nM 4.22% | 10000 nM 1.72%

Cc1ccc(F)cc1C(=O)Nc1ccc(C(=O)N2Cc3cccn3Cc3ccccc32)c(Cl)c1 [lixivaptan]
inactive: 1 nM -2.22% | 8.33 nM 2.67% | 100 nM 2% | 833.33 nM 1.18% | 10000 nM -0.31%

CCCCCCOC(=O)CCC(=O)CN [hexaminolevulinate]
inactive: 1 nM -0.29% | 8.33 nM 0.97% | 100 nM 1.79% | 833.33 nM 1.44% | 10000 nM 5.39%

COc1cc(NC(=O)c2cccc(-n3cc(NC(=O)Nc4cccc(C)c4)cn3)c2)cc(OC)c1OC
inactive: 1 nM -0.97% | 8.33 nM -0.75% | 100 nM 2.66% | 833.33 nM 0.39% | 10000 nM -0.61%
